We go through twelve compounds from the supplement of paper PMC12494721.

Structures can show the parent of a compound that is named as a salt.

What all share (conditions): incubation time: 27 h, anaerobic, 37 °C
The test system of assay [1] is Clostridium sporogenes DSM 1664. The assay is described as follows: growth (OD595) fold change vs plate DMSO controls (fold change (ratio)); higher = more growth. The gist of the method:
(§1)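 Anaerobic 27 h, 37 °C mGAM 96-well cultures were shaken, then read for absorbance at 595 nm. Values were blank-subtracted and corrected for compound background using 20 µM compound solutions in water. A calibration factor of 5 converted them to OD. Growth is the fold change versus the median of plate DMSO controls. Fold changes above 1.5 were set to NA, and values are the mean of 2 biological replicates.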

The subject of assay [2] is Escherichia coli IAI1. The description is as above. In outline: as §1
In assay [3] the test system is Klebsiella aerogenes DSM 30053. Described as above. The gist of the method: as §1
The test system of assay [4] is Ruminococcus gnavus DSM 108212. The assay is described as above. The gist of the method:
as §1

The test system of assay [5] is Klebsiella aerogenes DSM 30053. The assay is described as follows: fold change of Histamine concentration vs plate DMSO controls (fold change (ratio)); higher = more amine produced, active = hit call of the paper (significant change in both replicates, either direction). In outline:
(§2)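 Anaerobic mGAM cultures of four gut bacterial strains were grown at 37 °C for 27 h in 80 µL wells, starting at OD 0.1 before 1:1 dilution. Compounds were at 20 µM final (sweeteners 50 µM). Whole cultures were extracted with cold acetonitrile/methanol containing 0.1% formic acid and centrifuged. Amines were quantified by LC–triple-quadrupole MS (dynamic MRM) against external calibration curves and drift-corrected within batch. Each value is the fold change versus plate DMSO controls, averaged over 2 biological replicates.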

The subject of assay [6] is Clostridium sporogenes DSM 1664. Nature of the assay: fold change of Tryptamine concentration vs plate DMSO controls (fold change (ratio)); higher = more amine produced, active = hit call of the paper (significant change in both replicates, either direction). In outline:
as §2

Assay [7] relates to Ruminococcus gnavus DSM 108212. Described as above. The gist of the method:
as §2

For assay [8], the system named is Escherichia coli IAI1. The assay is described as follows: fold change of Putrescine concentration vs plate DMSO controls (fold change (ratio)); higher = more amine produced, active = hit call of the paper (significant change in both replicates, either direction). The gist of the method:
as §2

Assay [9] relates to Klebsiella aerogenes DSM 30053. The description is as above. The gist of the method:
as §2

In assay [10] the test system is Escherichia coli IAI1. Nature of the assay: fold change of Cadaverine concentration vs plate DMSO controls (fold change (ratio)); higher = more amine produced, active = hit call of the paper (significant change in both replicates, either direction). The gist of the method:
as §2

Assay [11] has as its system Klebsiella aerogenes DSM 30053. Described as above. The gist of the method: as §2
In assay [12] the test system is Ruminococcus gnavus DSM 108212. Nature of the assay: fold change of 2-Phenylethylamine concentration vs plate DMSO controls (fold change (ratio)); higher = more amine produced, active = hit call of the paper (significant change in both replicates, either direction). The gist of the method:
as §2

On to `Oc1c(Cl)cc(Cl)c2cccnc12` [Chloroxine] (20 µM), for which the growth in assay [1] was found to be 1.12; in the assay with Escherichia coli IAI1 [2] it was 0.966; in assay [3], 1.02; in assay [4], 0.369. Besides, in [5], the “fold change of Histamine concentration” value was 0.921 (inactive). The figures for the “fold change of Tryptamine concentration” value in [6] and in assay [7] were 1.02 (inactive) and 0.589 (active), respectively. Moreover, the “fold change of Putrescine concentration” value in the assay on Escherichia coli IAI1 [8] was 0.945 (inactive); in assay [9], 0.981 (inactive). In addition, the results for the “fold change of Cadaverine concentration” value (with Escherichia coli IAI1 [10]; in assay [11]) were 1.31 (active) and 1.01 (inactive), respectively. Moreover, the “fold change of 2-Phenylethylamine concentration” value in assay [12] was 0.681 (inactive).
For `CN(C)[C@@H]1C(=O)C(C(N)=O)=C(O)[C@@]2(O)C(=O)C3=C(O)c4c(O)ccc(Cl)c4[C@@H](O)[C@H]3C[C@@H]12` [Demeclocycline hydrochloride] (20 µM), the growth is 0 in assay [1], 0.0384 with Escherichia coli IAI1 [2], 0.0385 in assay [3] and 0.802 in [4]. Further, the “fold change of Histamine concentration” value in assay [5] is 0.107 (active). Besides, the results for the “fold change of Tryptamine concentration” value in assay [6] and in [7] were 0.0455 (active) and 0.319 (active), respectively. Further, the figures for the “fold change of Putrescine concentration” value (in the assay with Escherichia coli IAI1 [8]; in assay [9]) were 0.239 (active) and 0.472 (active), respectively. In addition, the “fold change of Cadaverine concentration” value is 0.225 (active) in the assay on Escherichia coli IAI1 [10] and 0.547 (active) in assay [11]. Besides, in assay [12], the “fold change of 2-Phenylethylamine concentration” value is 0.364 (active).
With `NC(=O)N/N=C/c1ccc([N+](=O)[O-])o1` [Nitrofural] (20 µM), the growth in assay [1] is 1.07; in the assay on Escherichia coli IAI1 [2], 1; in [3], 0.973; in assay [4], 0.979. Moreover, the “fold change of Histamine concentration” value in assay [5] is 0.768 (inactive). The “fold change of Tryptamine concentration” value is 0.906 (inactive) in assay [6] and 0.792 (active) in assay [7]. The “fold change of Putrescine concentration” value with Escherichia coli IAI1 [8] is 0.6 (active); in assay [9], 0.947 (inactive). The entries for the “fold change of Cadaverine concentration” value (in the assay with Escherichia coli IAI1 [10]; in [11]) were 1.22 (inactive) and 1.01 (inactive), respectively. Also, the “fold change of 2-Phenylethylamine concentration” value in assay [12] is 0.836 (inactive).
`CC(=O)Nc1ccc(OCC(O)CNC(C)C)cc1` (centres undefined) [Practolol] (20 µM): the growth in [1] was found to be 0.924; in the assay with Escherichia coli IAI1 [2], 1.01; in assay [3], 1; in assay [4] it was 1.17. Also, the “fold change of Histamine concentration” value in [5] was 1.03 (inactive). The figures for the “fold change of Tryptamine concentration” value in assay [6] and in assay [7] were 1.05 (inactive) and 1.04 (inactive), respectively. Moreover, the “fold change of Putrescine concentration” value was 1.04 (inactive) with Escherichia coli IAI1 [8] and 0.993 (inactive) in [9]. Moreover, the figures for the “fold change of Cadaverine concentration” value (in the assay on Escherichia coli IAI1 [10]; in assay [11]) were 0.999 (inactive) and 1.01 (inactive), respectively. Moreover, the “fold change of 2-Phenylethylamine concentration” value in assay [12] is 1.02 (inactive).
As to `Clc1ccc(C(Cn2ccnc2)OCc2ccsc2Cl)c(Cl)c1` (centres undefined) [Tioconazole] (20 µM), the growth in [1] is 1.21; in the assay on Escherichia coli IAI1 [2], 0.866; in assay [3], 0.838; in assay [4], 0.0103. Also, in assay [5], the “fold change of Histamine concentration” value is 1.05 (inactive). Also, the “fold change of Tryptamine concentration” value in assay [6] is 0.957 (inactive); in assay [7], 0.26 (active). Also, the “fold change of Putrescine concentration” value (with Escherichia coli IAI1 [8]; in assay [9]) was 1.01 (inactive) throughout. For the same compound, the “fold change of Cadaverine concentration” value in the assay on Escherichia coli IAI1 [10] was 0.982 (inactive); in assay [11], 0.997 (inactive). Further, in assay [12], the “fold change of 2-Phenylethylamine concentration” value was 0.275 (active).
In the case of `COc1c(Cl)ccc(Cl)c1C(=O)O` (20 µM), the growth came to 1.05 in assay [1], 1.02 with Escherichia coli IAI1 [2], 1.03 in assay [3] and 1.19 in assay [4]. In assay [5], the “fold change of Histamine concentration” value was 0.99 (inactive). Also, the “fold change of Tryptamine concentration” value in assay [6] is 0.999 (inactive); in assay [7], 0.997 (inactive). Besides, the “fold change of Putrescine concentration” value (in the assay with Escherichia coli IAI1 [8]; in assay [9]) was 1.01 (inactive) throughout. Moreover, the results for the “fold change of Cadaverine concentration” value (in the assay on Escherichia coli IAI1 [10]; in assay [11]) were 1.03 (inactive) and 1.01 (inactive), respectively. Besides, in assay [12], the “fold change of 2-Phenylethylamine concentration” value is 0.995 (inactive).
With `CC(C(=O)O)c1ccc(CC2CCCC2=O)cc1` (centres undefined) [Loxoprofen] (20 µM), the growth was 1.24 in [1], 1.03 with Escherichia coli IAI1 [2], 1.06 in [3] and 1.13 in assay [4]. The “fold change of Histamine concentration” value in [5] is 0.95 (inactive). The “fold change of Tryptamine concentration” value is 1.05 (inactive) in assay [6] and 1 (inactive) in assay [7]. Moreover, the “fold change of Putrescine concentration” value (in the assay on Escherichia coli IAI1 [8]; in [9]) was 1.02 (inactive) in each case. Besides, the “fold change of Cadaverine concentration” value in the assay with Escherichia coli IAI1 [10] is 0.981 (inactive); in assay [11], 1.01 (inactive). Besides, the “fold change of 2-Phenylethylamine concentration” value in assay [12] is 0.997 (inactive).
As for `O=C(O)CCC(=O)Nc1ccc(S(=O)(=O)Nc2nccs2)cc1` [Succinylsulfathiazole] (20 µM), the growth in [1] is 1.03; in the assay with Escherichia coli IAI1 [2] it was 1.11; in assay [3] it was 1.2; in [4], 1.13. The “fold change of Histamine concentration” value in [5] is 0.965 (inactive). Further, the “fold change of Tryptamine concentration” value is 0.988 (inactive) in [6] and 1.02 (inactive) in assay [7]. Besides, the “fold change of Putrescine concentration” value was 1.04 (inactive) in the assay with Escherichia coli IAI1 [8] and 0.997 (inactive) in [9]. The entries for the “fold change of Cadaverine concentration” value (with Escherichia coli IAI1 [10]; in [11]) were 0.991 (inactive) and 1.01 (inactive), respectively. Also, the “fold change of 2-Phenylethylamine concentration” value in assay [12] is 1.02 (inactive).
As for `C[C@H](CC[C@@H](O[C@@H]1O[C@H](CO[C@@H]2O[C@H](CO)[C@@H](O)[C@H](O)[C@H]2O)[C@@H](O)[C@H](O)[C@H]1O[C@@H]1O[C@H](CO)[C@@H](O)[C@H](O)[C@H]1O)C(C)(C)O)[C@H]1CC[C@@]2(C)[C@@H]3CC=C4[C@@H](CC[C@H](O[C@@H]5O[C@H](CO[C@@H]6O[C@H](CO)[C@@H](O)[C@H](O)[C@H]6O)[C@@H](O)[C@H](O)[C@H]5O)C4(C)C)[C@]3(C)[C@H](O)C[C@]12C` [Mogroside V] (50 µM), the growth is 0.958 in assay [1], 0.906 in the assay with Escherichia coli IAI1 [2], 1 in assay [3] and 1.22 in assay [4]. Moreover, the “fold change of Histamine concentration” value in [5] was 1.03 (inactive). The “fold change of Tryptamine concentration” value in assay [6] was 1.12 (inactive); in assay [7] it was 0.979 (inactive). Further, the “fold change of Putrescine concentration” value with Escherichia coli IAI1 [8] was 0.939 (inactive); in [9] it was 1 (inactive). The “fold change of Cadaverine concentration” value with Escherichia coli IAI1 [10] is 1.11 (inactive); in [11] it was 1.02 (inactive). Also, the “fold change of 2-Phenylethylamine concentration” value in assay [12] is 0.964 (inactive).
`CCN(CC)CCCC(C)Nc1ccnc2cc(Cl)ccc12` (centres undefined) [Chloroquine diphosphate] (20 µM): the growth in assay [1] turned out to be 1.07; in the assay with Escherichia coli IAI1 [2] it was 0.965; in assay [3], 0.996; in assay [4], 0.941. In assay [5], the “fold change of Histamine concentration” value is 1.04 (inactive). Moreover, the “fold change of Tryptamine concentration” value in assay [6] was 1.1 (inactive); in assay [7], 1.03 (inactive). Besides, the “fold change of Putrescine concentration” value was 0.939 (inactive) with Escherichia coli IAI1 [8] and 1.02 (inactive) in assay [9]. For the same compound, the results for the “fold change of Cadaverine concentration” value (with Escherichia coli IAI1 [10]; in assay [11]) were 0.962 (inactive) and 0.985 (inactive), respectively. The “fold change of 2-Phenylethylamine concentration” value in assay [12] is 1.02 (inactive).
`CCCCc1oc2ccccc2c1C(=O)c1cc(I)c(OCCN(CC)CC)c(I)c1` [Amiodarone hydrochloride] (20 µM): the growth stood at 1.17 in assay [1], 1.02 with Escherichia coli IAI1 [2], 0.991 in assay [3] and 0.65 in [4]. For the same compound, the “fold change of Histamine concentration” value in assay [5] is 1.06 (inactive). Further, the “fold change of Tryptamine concentration” value in assay [6] was 1.1 (inactive); in [7], 0.75 (active). In addition, the “fold change of Putrescine concentration” value was 0.96 (inactive) with Escherichia coli IAI1 [8] and 1.02 (inactive) in assay [9]. The entries for the “fold change of Cadaverine concentration” value (in the assay with Escherichia coli IAI1 [10]; in assay [11]) were 1.04 (inactive) and 0.985 (inactive), respectively. The “fold change of 2-Phenylethylamine concentration” value in [12] is 0.89 (inactive).
As to `CC(C)(C(=O)c1cccnc1)c1cccnc1` [Metyrapone] (20 µM), the growth in assay [1] was 1.01; in the assay with Escherichia coli IAI1 [2], 1.01; in assay [3] it was 1.01; in assay [4] it was 1. The “fold change of Histamine concentration” value in assay [5] was 1.03 (inactive). In addition, the “fold change of Tryptamine concentration” value in assay [6] and in assay [7] was 1 (inactive) throughout. Further, the “fold change of Putrescine concentration” value was 0.985 (inactive) with Escherichia coli IAI1 [8] and 1.02 (inactive) in assay [9]. In addition, the entries for the “fold change of Cadaverine concentration” value (in the assay on Escherichia coli IAI1 [10]; in assay [11]) were 1.01 (inactive) and 1 (inactive), respectively. The “fold change of 2-Phenylethylamine concentration” value in [12] was 1.01 (inactive).
